Tau FP inhib – blocks human tau fibril formation measured by polarization; P10636; Potency, µM (doses to about 57.7 µM), most hits filed as inhibitors; hit rate 0.39% among 280,000; K18 P301L tau heparin fibrillization, Alexa594 FP, 6 h; note: nearly all actives have a fitted effect of over 55% in size
Target sequence (P10636 561-689 P618L limits assumed): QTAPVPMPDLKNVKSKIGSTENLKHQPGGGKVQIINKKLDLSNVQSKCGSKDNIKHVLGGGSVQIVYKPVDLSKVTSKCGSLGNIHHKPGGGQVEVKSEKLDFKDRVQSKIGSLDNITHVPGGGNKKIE
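Quantitative HTS format: compounds meet 15 uM recombinant K18 P301L tau and Alexa 594-tau tracer in 100 mM sodium acetate pH 7; 20 uM heparin triggers fibrillization at 37 C over 6 hr; FP gives the signal.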
Tau ThT inhib – inhibitors of human tau fibril formation, thioflavin T binding; Potency, µM (titrated, usually from 57.4 µM), most hits filed as inhibitors; AID 1460; recombinant tau K18 P301L, heparin-induced fibrillization, ThT fluorescence; hit rate 2.1% among 270,000; note: nearly all actives have a fitted effect of over 55% in size
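Aggregation was driven by heparin (20 uM final) acting on recombinant tau […] bearing P301L in 100 mM sodium acetate pH 7; fibrils were detected with Thioflavin T.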
FBPA coupling cs – counter-screen for Giardia aldolase inhibitors: coupling enzyme system; coupling enzyme system counterscreen, AmpLite Red fluorescence; activity change, negative = inhibition, % at 58.2 µM, hits read low; hit rate 0.67% among 290,000; in the data active = activity change below about -30%
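Coupling enzymes only (glyceraldehyde-3-phosphate) + compound, at 57.5 uM final, 10 min RT; add substrate/coupling/AmpLite Red mix, 20 min RT; fluorescence ex 525/em 598 nm. Actives flag coupling-system interference.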
Tau fluor counter – counter-screen for tau fibril formation inhibitors; AID 1463; tau K18 P301L Alexa594 fluorescence, heparin fibrillization; Potency, µM (titrated, usually from 57.7 µM); hit rate 0.93% among 280,000; note: nearly all actives have a fitted effect of over 55% in size
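Human tau K18 P301L (15 uM unlabeled, 0.24 uM Alexa 594-labeled) in 100 mM sodium acetate pH 7 with 20 uM heparin, 6 hr at 37 C. ThT 30 uM added, 1 hr ambient; Alexa 594 FP and total fluorescence read at 555/632 nm.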
Sfp inh – inhibitors of Bacillus subtilis Sfp phosphopantetheinyl transferase; Q9F4F7; Biochemical Sfp PPTase activity, qHTS; Potency, µM, usual class: inhibitors; hit rate 3.5% among 310,000;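 note: the enzyme is Sfp with the accession as filed and its product quenches rhodamine fluorescence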
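With Hepes-Na pH 7.6 buffer containing 10 mM MgCl2, Sfp (15 nM) modified BHQ-2-YbbR (12.5 uM) using rhodamine-CoA (5 uM). Two reads 30 minutes apart at 525/598 nm yielded each well's rate.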
G9a block – blocks human histone lysine methyltransferase G9a. Potency, µM (top dose mostly 102 µM), actives largely listed as inhibitors. AID 504332. G9a H3K9 monomethylation, AlphaScreen, 2 h. Q96KQ7. hit rate 8.8% among 350,000; note: nearly all actives have a fitted effect of over 75% in size
Target sequence (Q96KQ7 913-1193 limits assumed): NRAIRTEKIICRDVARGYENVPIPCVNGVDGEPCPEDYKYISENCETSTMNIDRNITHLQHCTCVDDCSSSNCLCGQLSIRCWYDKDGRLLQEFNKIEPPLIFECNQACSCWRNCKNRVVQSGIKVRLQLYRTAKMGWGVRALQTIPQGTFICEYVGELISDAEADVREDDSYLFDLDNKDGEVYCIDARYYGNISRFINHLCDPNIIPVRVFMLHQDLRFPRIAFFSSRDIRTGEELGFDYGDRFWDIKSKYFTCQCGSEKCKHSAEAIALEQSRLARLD
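AlphaScreen read-out: biotin-H3K9 peptide (500 nM) methylation by 20 nM enzyme with 20 uM SAM, 2 h at room temperature after 15 min compound preincubation; anti-monomethyl H3K9 antibody plus donor/acceptor beads, 10 min dark.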
A number is an active result; 0 = inactive; ? = inconclusive; - = no result given; [ ] = another dose, or the depositor's remark. A selection: hits, their analogues and other compounds. The true share with any hit is near 11%. Unless noted, calls come from the whole dose curve; as a rule, active = well fitted curve in the direction sought with a large enough effect; inconclusive = small, poorly fitted or top-dose-only effect, or another doubt; inactive = no such curve, though single readings can be large; an effect the other way counts as inactive or inconclusive.

SMILES | Tau FP inhib | Tau ThT inhib | FBPA coupling cs | Tau fluor counter | Sfp inh | G9a block
O=C(CCN1CCCCC1)c1ccc2c(c1)OCCO2 | 0 | ? | 0 | 0 | 0 | 8.9µM
COCCNC(=S)NNc1ccccc1[N+](=O)[O-] | 0 | ? | 0 | 0 | 10µM | ?
CC(C)=CC1C(C(=O)Nc2ccc(S(=O)(=O)N3CCOCC3)cc2)C1(C)C (centres undefined) | - | - | - | - | - | 0
CCn1nc(-c2ccccc2)c(-c2ccccc2)c(C(=O)Nc2ccc(NC(C)=O)cc2)c1=O | 0 | 0 | - | 0 | - | 0
O=C(COc1ccccc1)NCC(c1ccco1)N1CCN(c2ccccc2)CC1 (centres undefined) | - | - | - | - | - | 45µM
Cc1cccc(N2C(=O)/C(=C\c3ccc(OC(F)F)cc3)c3ccccc3C2=O)c1 | 0 | 0 | 0 | 0 | ? | 0
Cc1ccc2nc(C(=O)O)c(C(=O)O)nc2c1 | 0 | 0 | 0 | 0 | 0 | 35µM
CN1CCc2cc(O)c(O)cc2C(c2ccccc2)C1 (centres undefined) | 0 | ? | - | 0 | - | 11µM
NC(=O)NC(=O)COC(=O)c1cccc(NS(=O)(=O)/C=C/c2ccccc2)c1 | 0 | 0 | 0 | 0 | 0 | ?
CC(=O)NC(c1cc(Cl)c2cccnc2c1O)C1CC1 (centres undefined) | - | - | - | - | - | 0[12.7 µM]
CCn1c(SCc2nc3sc(C(=O)O)c(C)c3c(=O)[nH]2)nc2ccccc21 | 0 | ? | 0 | 0 | ? | 2.51µM
NC(Cc1c[nH]c2ccc(OCc3ccccc3)cc12)C(=O)O (centres undefined) | - | - | 0 | - | 0 | 44.7µM
Nc1nc2ccc(S(=O)(=O)N3CCCCC3)cc2s1 | ? | 31.6µM | 0 | 0 | 10µM | 6.31µM
Cc1cccc(N2CCN(C(=O)c3ccc4c(c3)N(Cc3cccc(Cl)c3)C(=O)c3ccccc3S4=O)CC2C)c1 (centres undefined) | 0 | 0 | - | 0 | - | ?
COC(=O)C1=C(C)N(CCCC(=O)O)C(=O)NC1c1ccc(Br)cc1 (centres undefined) | - | - | 0 | - | 0 | -
C=CCn1c(C(C)NC(=O)c2cccc(C)c2)n[nH]c1=S (centres undefined) | 0 | 0 | 0 | 0 | 0 | 28.2µM
CCOc1cc(-c2nnc(SCC(=O)NCc3ccc(C)cc3)nc2-c2ccc(OC)c(OCC)c2)ccc1OC | 0 | ? | - | ? | - | 10µM
CC(C)C1Cc2c(C#N)c(N)sc(=S)c2CO1 (centres undefined) | 0 | 20µM | 0 | ? | 28µM | 7.9µM
CCOc1cc(N2CCOCC2)c(OCC)cc1NC(=O)c1c(C)noc1C | - | - | - | - | - | 15.8µM
COc1ccc(CNc2nc(=S)[nH]c3cc(OC)c(OC)cc23)cc1 | - | - | 0 | - | 0 | 10µM
O=C1Cc2ccccc2C(=O)N1Cc1ccccc1 | 0 | ? | -42.5 | 0 | 0 | 50.1µM
O=C(/C=C/c1cccs1)Nc1ccncc1 | 0 | 0 | 0 | 0 | 0 | ?
COc1cccc(C(=O)NC(=S)Nc2cccnc2)c1 | 0 | 0 | 0 | 0 | 0 | ?
COC(=O)C1=C(C)N(C)C(=S)NC1c1c(OC)ccc2ccccc12 (centres undefined) | 0 | 0 | 0 | 0 | 0 | 0[12.7 µM]
COc1ccc(-c2nc(N)nc(C)c2Oc2ccccc2Br)c(O)c1 | 0 | 0 | 0 | 18µM[quencher] | 0 | 0[12.7 µM]
SMILES | Tau FP inhib | Tau ThT inhib | FBPA coupling cs | Tau fluor counter | Sfp inh | G9a block
Cc1cccc(C(=O)Nc2cccc(OCc3cc(=O)n4cc(C)sc4n3)c2)c1 | 0 | 0 | - | 0 | - | 0
CCOC(=O)C1=C(COC(=O)CCNS(=O)(=O)c2ccc(C)c(C)c2)NC(=O)NC1C (centres undefined) | - | - | - | - | - | 0
CC(C)(CO)Nc1nc(Cl)nc(NC2CCCCC2)n1 | 0[11.6 µM] | - | 0 | 0[11.6 µM] | 0 | 0
CCOC(=O)C1CCN(C(=O)c2ccc(-n3ccc4ccccc43)s2)CC1 | 0 | ? | - | 0 | - | 0
CCNc1ccc(C(=O)OCC)cc1NC(=O)c1cccc(N(C)C)c1 | 0 | ? | 0 | 0 | 0 | 50µM
Cc1ccc(C)c(-c2nc(Cn3c(=O)cc(-c4ccccc4)c4c(C)nn(C)c43)c(C)o2)c1 | 0 | 0 | - | 0 | - | 0
CC1=NC(=O)C(N=Nc2cccc(O)c2)N1c1ccccc1 (centres undefined) | 0 | 5µM | 0 | ? | 0 | ?
Cc1ccc(C)c(N2CCN(C(=O)CSc3ccsc3[N+](=O)[O-])CC2)c1 | 0 | ? | 0 | ? | 0 | 32µM
O=C1CC(/C=C/c2ccco2)=Nc2ccccc2N1 | 0 | ? | 0 | 0 | 0 | 44.7µM
CC(C)C(=O)NC(c1ccccc1)c1cc([N+](=O)[O-])c2cccnc2c1O (centres undefined) | 0 | ? | 0 | 0 | 0 | ?
Cc1cc(=O)oc2cc(NC(=O)CC(N)C(=O)O)ccc12 (centres undefined) | - | - | 0 | - | ? | -
NC(N)=N/N=C/c1ccc(OCc2ccccc2Cl)cc1 | 0 | 0 | 0 | ? | 50µM | 0

Screens as filed in PubChem BioAssay.
